Assay outcomes deposited in PubChem by several laboratories.
bovine MsrA act – bovine methionine sulfoxide reductase A activation; activation, % at 10.6 µM; 0.3% of 360,000 active; purified bovine MsrA, absorbance read-out; in the data active means activation above about 7.5%;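 further: 0% = vehicle and 100% = reference activator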
NadD block – NadD (S. aureus) enzyme inhibition; AID 602399; purified NadD enzyme, colorimetric absorbance read-out; inhibition, % at 20 µM; 0.78% of 360,000 active; in the data active means inhibition above about 26%
MsrA inh – bovine MsrA inhibition | purified bovine MsrA, absorbance read-out | inhibition, % at 15.5 µM | 0.75% of 360,000 active | AID 651718; in the data active means inhibition above about 4.5%;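 further: 0% = vehicle wells with enzyme and 100% = reference inhibitor wells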
rCAG RNA binder – binds r(CAG) RNA repeats | 1.3% of 370,000 active | inhibition, % at 3 µM | r(CAG) RNA repeat, TO-PRO-1 dye displacement fluorescence;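 active means inhibition above the plate cutoff, the mean of all test compounds on that plate plus 3 SD, cut at about 35% in these data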;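 further: 0% = DMSO alone and 100% = 100 µM mitoxantrone as full dye displacement; higher means more dye released from RNA so lower well fluorescence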
An asterisk follows results filed as active; · = not tested or not shown. In the library only some 2.7% were active in any assay of this set; here they are far more common.

SMILES	bovine MsrA act	NadD block	MsrA inh	rCAG RNA binder
O=c1c(-c2n[nH]c(=S)o2)cccn1Cc1ccccc1	2	5	4.6*	1
CN(C)c1ccc(/C=N\NC(=O)c2csnn2)cc1	-14	6	7.3*	0
CCCCCCN1CCN(C2CN(Cc3cn(Cc4ccccc4)nn3)S(=O)(=O)C2)CC1 (centres undefined)	-5	-8	2	-2
O=S(=O)(Nc1nc2ccccc2nc1Cl)c1cccc(C(F)(F)F)c1	-2	1	0	42*
C#CCOCCOCCOCCNc1nc(N2CCN(C(=O)CCCCCCCCCCNC(=O)Cn3cc(C[C@@H](C)O)nn3)CC2)nc(N2CCN(C(=O)CCCCCCCCCCNC(=O)[C@H](CCCN=C(N)N)n3cc(C[C@@H](C)CC)nn3)CC2)n1	2	38*	·	·
COc1cc(OC)cc(C(=O)NNC(=O)CN2C(=O)NC(C)(c3ccccc3)C2=O)c1 (centres undefined)	-8	-1	0	-7
C/C(=N\NS(=O)(=O)c1ccc(C)cc1)c1cccs1	-10	0	0	2
Cc1ccc(Nc2nnc(SCC(=O)c3ccc(O)cc3O)s2)cc1	-9	-2	2	56*
Cc1ccccc1C(=O)Nc1ccc(C(=O)N/N=C/c2ccc(O)c(Br)c2)cc1	-4	21	4.6*	14
O=C(Cc1ccsc1)Nc1ccc2c(c1)OCO2	-4	-6	1	2
O=C(Nc1cccc(C(=O)O)c1)/C(=C\c1ccc2c(c1)OCO2)NC(=O)c1ccc(Br)o1	-5	1	3	8
O=c1[nH]cc(S(=O)(=O)N2CCOCC2)c(=O)[nH]1	0	-1	-2	2
CC1(C(=O)NS(=O)(=O)c2ccccc2Cl)CCN1C(=O)Cc1cccc2ccccc12 (centres undefined)	4	-6	1	33
CCOCCn1c2ccccc2c2nc3ccccc3nc21	-2	-2	4.7*	-1
CCn1cc(C(=O)NCCCN2CCCC(C)C2)c(=O)c2cc(S(=O)(=O)N3CCOCC3)ccc21 (centres undefined)	-2	10	1	-2
CC(=O)c1sc(NC(=O)C2CC(=O)N(Cc3ccccc3)C2)nc1-c1ccccc1 (centres undefined)	-3	1	1	0
C[C@]12CCC[C@H](O1)c1c(cc3c(c1O)C(=O)c1c(O)cc(O)cc1C3=O)O2	-1	15	-1	4
O=C(NC1CCCC1)c1sc(=S)n2c1[nH]c(=O)c1ccccc12	-1	8	-1	14
COc1cc(/C=N/Nc2cccc(C)c2)cc(Br)c1O	-5	26*	3	26
Oc1ccc(C23CC4CC(CC(C4)C2)C3)cc1O	-4	35*	0	8
O=C1NC(=S)N(C(=O)c2ccc(F)cc2)/C1=C/c1cccnc1	-3	7	0	1
O=C(NCC1CCCO1)c1ccc2c(=O)n(CCc3ccccc3)c(=O)[nH]c2c1 (centres undefined)	0	-4	1	-3
Nc1c(S(=O)(=O)c2cccs2)c2nc3ccccc3nc2n1/N=C/c1cccc(O)c1	-7	45*	0	12
Cc1[nH]c2ccccc2c1/C=N/n1cnnc1	-2	-6	2	2
CC1CCc2c(sc3ncnc(SCC(=O)Nc4ccc(C(=O)O)cc4)c23)C1 (centres undefined)	-1	11	-1	2
SMILES	bovine MsrA act	NadD block	MsrA inh	rCAG RNA binder
CCN=c1scc(C)n1/N=C/c1cc(Br)c(O)c(OC)c1	-7	35*	3	16
CC(C)(C)NS(=O)(=O)c1ccc(NC(=O)c2cc(-c3ccccc3)nc3ccccc23)cc1	-9	18	2	6
Cc1ccc(S(=O)(=O)N2[C@@H](c3ccc(C(C)(C)C)cc3)C(C(=O)O)=CC[C@H]2c2ccc(Cl)cc2)cc1	-2	26	1	89*
CCn1c2ccccc2c2cc(NC(=O)COC(=O)c3ccccc3O)ccc21	-2	14	1	4
C#CCn1c(=NC(=O)c2ccc(S(=O)(=O)N3CCc4ccccc4C3)cc2)sc2cc(S(N)(=O)=O)ccc21	-2	47*	·	·
CCOc1ccccc1C(O)C1=CC(=O)c2ccccc2C1=O (centres undefined)	-2	15	0	38*
C/C=C(\C)C(=O)OC1CC(C)(C)C[C@H]2C3=CC[C@@H]4[C@@]5(C)CCC(O[C@@H]6O[C@@H](C(=O)O)[C@@H](O)C(O[C@@H]7OC[C@H](O)[C@@H](O)[C@@H]7O[C@@H]7OC(CO)C(O)[C@@H](O)[C@@H]7O)C6O[C@@H]6OC(CO)C(O)C(O)C6O)[C@@](C)(CO)[C@@H]5CC[C@]4(C)[C@]3(C)CC(O)[C@@]12CO (some centres undefined)	2	-2	-1	45*
O=C(Nc1nc2c(cc3c4c(cccc42)CC3)s1)c1ccccc1Cl	-12	7	4.6*	16
O=C(CCCN1C(=O)C(c2ccccc2)Oc2cccnc21)NCCc1ccc(Cl)cc1 (centres undefined)	-3	-2	-1	-4
C/C(=C/C(=O)O)C(=O)Nc1cccc(C(F)(F)F)c1	-3	-1	1	2
